In PubChem BioAssay (NCATS) one finds ratio activity, negative = inhibition and Potency data, which are given here for 40 compounds.

The structures appear in SMILES notation. Inconclusive results are not listed. Entries that show only a call come without a potency. Activity calls are given as the source filed them. The call rests on the fitted dose curve.
Potency means the concentration at half of the fitted maximal effect.

The assay in a line: S16 Schwann cell PMP22 intronic element beta-lactamase assay (AID 624044). Further: nearly all actives have a fitted effect of over 15% in size. The settings on record: S16 rat Schwann cells, PMP22 element beta-lactamase FRET, 24 h; ratio activity, negative = inhibition: at 38.3 µM (top of the series). From the text:
Description: Charcot-Marie-Tooth-Association [CMTA] National Center for Advancing Translational Sciences [NCATS] Charcot-Marie-Tooth (CMT) disease was first characterized by Jean-Martin Charcot and Pierre Marie in France and, independently, by Howard Henry Tooth in England in 1886. CMT is one of the most common inherited neurological diseases, affecting approximately 1 in 2,500 Americans. […] The most prevalent type of CMT is known as CMT1A and caused by a duplication of the PMP22 gene which leads to over-expression of this protein. PMP22 is a glycosylated intrinsic membrane protein accounting for 2-5% of the myelin protein content, and its over-expression results in demyelination and subsequently axonal loss. A pair of cellular transcription-based assays was developed in the S16 rat Schwann cell lines (Hai, M., et al., 2002) stably transfected with orthogonal reporters - firefly luciferase (Fluc) and beta-lactamase (beta-Lac) - whose expression is driven by an intronic regulatory element of the PMP22 gene (Jones, E.A., et al., 2011) to recapitulate endogenous expression of PMP22. The current assay employs Blac as a reporter of PMP22 expression. A comprehensive library of approved drugs, the NCGC Pharmaceutical Collection (Huang, R., et al., 2011), was screened in the cross-validating platform of the orthogonal reporter assays to identify drug modulators inhibitory towards PMP22 expression. A set of counter-screens was devised to address non-specific activity of the library. An ATP-dependent CellTiter-Glo assay (developed by Promega Corp) was utilized to control cell viability. In addition, biochemical Fluc enzyme assay was performed to assess direct inhibition of the Fluc enzymatic activity. References Hai, M., Muja, N., DeVries, G.H., Quarles, R.H. and Patel, P.I. Comparative analysis of Schwann cell lines as model systems for myelin gene transcription studies. J Neurosci Res, 2002. 69(4): pp 497-508 Huang, R., Southall, N., Wang, Y., Yasgar A., Shinn P., Jadhav, A. , Nguyen, D.-T. and Austin, C.P., The NCGC pharmaceutical collection: a comprehensive resource of clinically approved drugs enabling repurposing and chemical genomics. Sci Transl Med, 2011. 3(80): p. 80ps16.
S16 Schwann cell PMP22 intronic element beta-lactamase assay The beta-Lac-expressing S16 cells were seeded in black clear-bottom 1536 well plates at between 500-750 cells/6uL in DMEM medium containing 10% FBS, w/o phenol red. After overnight incubation at 37 degree Celsius/5% C02, 23 nL of compounds or DMSO were delivered to each well using a pin tool, followed by 24h-incubation at 37 degree Celsius/5% C02. Then one microl of LiveBLAzer FRET B/G detection mix (Invitrogen) was added to each well. An EnVision plate reader (PerkinElmer) was used to detect the dual beta-Lac output composed of fluorescence at 460nm for beta-Lac expression and FRET at 535nm for cell viability. The % signal at 535 nm was scaled to a full range of DMSO and zero and then normalized using the maximum response observed in the screen as 100% activity. The % signal at 460nm was normalized to the average readings of potassium clavulanate (a positive control) - treated cells relative to DMSO-treated cells (0% Activity). The concentration-effect curves were then classified based on curve quality (r2), response magnitude and degree of measured activity.
Regarding `O=S1(=O)c2cccc3cccc(c23)N1CCCN1CCN(c2ccc(F)cc2)CC1`, the ratio activity, negative = inhibition was -2.31% (active). As for `COc1cccc2c1C(=O)c1c(O)c3c(c(O)c1C2=O)C[C@@](O)(C(C)=O)C[C@@H]3O[C@H]1C[C@H](N)[C@H](O)[C@H](C)O1`, the Potency is 0.126 µM (active). Same read-out and setting: then `CC(C)(Oc1ccc(Cl)cc1)C(=O)O`, with “inactive”; and `CN=C(NC#N)NCCSCc1csc(N=C(N)N)n1`, with “inactive”. Still for that read-out and setting: then `CCN(CC)CCOC(=O)C(c1ccccc1)C1CCCCC1` (stereo not given), with “inactive”. Same read-out and setting: the same measure for `CCOC(=O)OC(C)OC1=C(C(=O)Nc2ccccn2)N(C)S(=O)(=O)c2ccccc21` (stereo not given): 8.91 µM (active); for `CCCCC(CC)CN=C(N)NC(N)=NCCCCCCN=C(N)NC(N)=NCC(CC)CCCC` (stereo not given): “inactive”.

As for `CC(C)COC(=O)c1ccc(N)cc1`, the Potency result is “inactive”. Same read-out and setting: the same measure for `CC[N+](CC)(CCNC(=O)C(=O)NCC[N+](CC)(CC)Cc1ccccc1Cl)Cc1ccccc1Cl`: “inactive”; for `CCCCCCCCCCCCCCCCOP(=O)([O-])OCC[N+](C)(C)C`: “inactive”; for `C[C@@H]1C(=O)NC2=Nc3cccc(Cl)c3CN21`: “inactive”. The same measure, in the same setting: the same measure for `CCCOC(C(=O)OC1CCN(C)CC1)(c1ccccc1)c1ccccc1`: “inactive”; for `N[C@@H](Cc1cnc[nH]1)C(=O)O`: “inactive”.

On to `COc1cc2c(cc1OC)C(C(C(=O)N(CCc1ccc(OC)c(OC)c1OC)CCc1ccc(OC)c(OC)c1OC)c1ccccc1)=NCC2` (stereo not given), for which the Potency result is “inactive”.

Turning to `CC(=O)Oc1ccc(C(c2ccc(OC(C)=O)cc2)c2ccccn2)cc1`, the Potency entry is “inactive”. The same measure, in the same setting: the same measure for `CCCn1c(=O)[nH]c(=O)c2[nH]cnc21`: “inactive”. As to `N[C@H](Cc1c[nH]c2ccccc12)C(=O)O`, the Potency entry is “inactive”. For `CCCCCCCCCCCCCCNCCO`, the Potency result is “inactive”.

Take `CC(=O)Nc1c(I)cc(I)c(C(=O)O)c1I`: the Potency result is “inactive”.

Consider `CCC(=O)c1c(O)cc(O)cc1O`, for which the Potency result was “inactive”. Same read-out and setting: then `c1ccc(OCc2ccc(CCCN3CCOCC3)cc2)cc1`, with “inactive”. Same read-out and setting: then `CCCCCCCCCCOCC(O)CN` (stereo not given), with “inactive”; and `CC(C)=CCC1C(=O)N(c2ccccc2)N(c2ccccc2)C1=O`, with “inactive”. Turning to `C#C[C@]1(O)CC[C@H]2[C@@H]3CCc4cc(OC5CCCC5)ccc4[C@H]3CC[C@@]21C`, the Potency result was “inactive”. For the compound `COc1ccc(/C=C/C(=O)c2ccc(OC)cc2OC)cc1`, the Potency result was “inactive”. The same measure, in the same setting: the same measure for `O=C(CCN1CCC(c2ccccc2)C1)c1ccc2c(c1)OCCO2` (stereo not given): “inactive”; for `CC(=O)c1ccc2c(c1)N(CCCN1CCC(CCO)CC1)c1ccccc1S2`: “inactive”; for `COc1cc2c(cc1OC)C(=O)C(CC1CCN(Cc3ccccc3)CC1)C2` (stereo not given): “inactive”. Same read-out and setting: the same measure for `Cc1cc(O)c(C(C)C)cc1Cl`: “inactive”. Take `CN1CCN(CCCN2c3ccccc3Sc3ccc(S(=O)(=O)N(C)C)cc32)CC1`: the Potency result was “inactive”.

For the compound `Clc1ccc2c(c1)CCc1cccnc1C2=C1CCNCC1`, the Potency result is “inactive”. Same read-out and setting: the same measure for `COC1=CC(=O)C[C@@H](C)[C@]12Oc1c(Cl)c(OC)cc(OC)c1C2=O`: “inactive”. On the same count and under the same terms, the same measure for `CC1=C(C(=O)OC(C)C)C(c2cccc([N+](=O)[O-])c2)C(C(=O)OC2CN(C(c3ccccc3)c3ccccc3)C2)=C(N)N1` (stereo not given): “inactive”; for `Nc1cc(Cl)c(NC2=NCCN2)c(Cl)c1`: “inactive”. On the same count and under the same terms, the same measure for `CC(=O)N/N=C/c1ccc([N+](=O)[O-])o1`: “inactive”; for `CCOC(=O)/C=C(C)/C=C/C=C(C)/C=C/c1c(C)cc(OC)c(C)c1C`: “inactive”; for `O=C(O)c1cc2cc(Cc3cccnc3)ccc2o1`: “inactive”. On to `CNCCC(Oc1ccccc1C)c1ccccc1` (stereo not given), for which the Potency result is “inactive”. The same measure, in the same setting: then `COc1cc(NS(C)(=O)=O)ccc1Nc1c2ccccc2nc2ccccc12`, with 7.94 µM (active); and `COc1cccc(CCc2ccccc2OCC(CN(C)C)OC(=O)CCC(=O)O)c1` (stereo not given), with “inactive”.
